Data taken from PubChem BioAssay AID1159580 (chemical genetic matrix, 2015).
Screen size: about 5,500 compounds; about 2,000 (36%) were called active. Roughly 18% stayed inconclusive and do not appear here. Rule as the data show it: active = normalized growth mostly below about 0.91 (no sharp cut-off); inconclusive = no clear call, values can overlap the other calls; inactive = mostly above about 0.92. The list shows a part of the results.

Test: chemical genetic growth profiling, strain panel (AID 1159580);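 also: tested at 20 µM; growth read once vehicle control cultures reached saturation at 30 °C; 1 = growth at the plate median or of vehicle wells; lower values mean less growth of the strain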
Details: S. cerevisiae deletion strains, growth OD
[1] = locus YHR030C, strain SLT2, stronger effect = lower value
[2] = locus YHR079C, strain IRE1, stronger effect = lower value
[3] = locus YJL095W, strain BCK1, stronger effect = lower value
[4] = locus YJR066W, strain TOR1, stronger effect = lower value
[5] = locus YLR113W, strain HOG1, stronger effect = lower value
[6] = locus YNL183C, strain NPR1, stronger effect = lower value
[7] = locus YOR231W, strain MKK1, stronger effect = lower value
[8] = locus YPL256C, strain CLN2, stronger effect = lower value

Measured: normalized growth

COc1ccc(C2CC(c3ccccc3)=Nc3ccccc3S2)cc1OC (centres undefined)
inactive: locus YAR019C, strain CDC15, stronger effect = lower value 0.969 | locus YBL105C, strain PKC1, stronger effect = lower value 0.962 | locus YBR135W, strain CKS1, stronger effect = lower value 0.974 | locus YBR136W, strain MEC1, stronger effect = lower value 0.947 | locus YBR160W, strain CDC28, stronger effect = lower value 0.975 | locus YDL017W, strain CDC7, stronger effect = lower value 0.965 | locus YDL028C, strain MPS1, stronger effect = lower value 0.975 | locus YDL101C, strain DUN1, stronger effect = lower value 0.965 | locus YDL108W, strain KIN28, stronger effect = lower value 0.976 | locus YDL132W, strain cdc53, stronger effect = lower value 0.975 | locus YDL214C, strain PRR2, stronger effect = lower value 0.936 | locus YDR052C, strain DBF4, stronger effect = lower value 0.97 | locus YDR054C, strain cdc34, stronger effect = lower value 0.958 | locus YDR226W, strain ADK1, stronger effect = lower value 0.967 | locus YDR477W, strain SNF1, stronger effect = lower value 0.949 | locus YER123W, strain YCK3, stronger effect = lower value 0.939 | locus YER133W, strain GLC7, stronger effect = lower value 0.952 | locus YFL009W, strain cdc4, stronger effect = lower value 0.973 | locus YFL029C, strain CAK1, stronger effect = lower value 0.945 | locus YFR003C, strain YPI1, stronger effect = lower value 0.961 | locus YFR019W, strain FAB1, stronger effect = lower value 0.967 | locus YFR028C, strain CDC14, stronger effect = lower value 0.961 | locus YGR040W, strain KSS1, stronger effect = lower value 0.94 | locus YGR052W, strain FMP48, stronger effect = lower value 1.02 | locus YGR092W, strain DBF2, stronger effect = lower value 0.935 | [1] 0.887 | [2] 0.914 | locus YHR082C, strain KSP1, stronger effect = lower value 0.975 | locus YHR205W, strain SCH9, stronger effect = lower value 0.934 | locus YIL147C, strain SLN1, stronger effect = lower value 0.959 | [3] 0.941 | locus YJL128C, strain PBS2, stronger effect = lower value 0.943 | locus YJL157C, strain FAR1, stronger effect = lower value 0.968 | locus YJR016C, strain ILV3, stronger effect = lower value 0.966 | locus YJR066W, strain TOR1 (second series), stronger effect = lower value 0.901 | [4] 0.938 | locus YKL048C, strain ELM1, stronger effect = lower value 0.968 | locus YKL067W, strain YNK1, stronger effect = lower value 0.956 | locus YKL101W, strain HSL1, stronger effect = lower value 0.927 | locus YKL193C, strain SDS22, stronger effect = lower value 0.976 | locus YKL203C, strain TOR2, stronger effect = lower value 0.965 | [5] 0.889 | locus YLR133W, strain CKI1, stronger effect = lower value 0.948 | locus YLR403W, strain SFP1, stronger effect = lower value 0.929 | locus YML070W, strain DAK1, stronger effect = lower value 0.949 | locus YMR001C, strain CDC5, stronger effect = lower value 0.969 | locus YMR205C, strain PFK2 (second series), stronger effect = lower value 0.95 | locus YMR277W, strain FCP1, stronger effect = lower value 0.97 | locus YNL006W, strain LST8, stronger effect = lower value 0.988 | locus YNL020C, strain ARK1, stronger effect = lower value 0.939 | locus YNL161W, strain CBK1, stronger effect = lower value 0.962 | [6] 0.939 | locus YNL207W, strain RIO2, stronger effect = lower value 0.97 | locus YNL222W, strain SSU72, stronger effect = lower value 0.968 | locus YNL307C, strain MCK1 (second series), stronger effect = lower value 0.974 | locus YOL078W, strain AVO1, stronger effect = lower value 0.975 | locus YOL136C, strain PFK27, stronger effect = lower value 0.946 | locus YOR061W, strain CKA2, stronger effect = lower value 0.94 | locus YOR119C, strain RIO1, stronger effect = lower value 0.949 | [7] 0.918 | locus YOR329C, strain SCD5, stronger effect = lower value 0.97 | locus YPL031C, strain PHO85, stronger effect = lower value 0.932 | locus YPL153C, strain RAD53, stronger effect = lower value 0.958 | locus YPL204W, strain HRR25, stronger effect = lower value 0.948 | locus YPL209C, strain IPL1, stronger effect = lower value 0.975 | [8] 0.879 | locus YPR025C, strain CCL1, stronger effect = lower value 0.966 | locus YPR106W, strain ISR1, stronger effect = lower value 0.971 | locus YPR111W, strain DBF20, stronger effect = lower value 0.97 | strain NNK1, stronger effect = lower value 0.958 | strain TSCII, stronger effect = lower value 0.965

Cc1ncc(C[n+]2csc(CCO)c2C)c(=O)[nH]1
inactive: [1] 1.04 | [2] 1.05 | [3] 0.991 | [4] 0.984 | [5] 0.979 | [6] 0.976 | [7] 1.03 | [8] 1.05
